GoLoco inh red: RGS12 GoLoco-Gai1 interaction inhibition. Potency, µM (doses to about 61.6 µM), for the others: at the highest dose activity, negative = inhibition, most hits filed as inhibitors. Gai1:RGS12 GoLoco peptide FP, rhodamine, 10 min. hit rate 0.44% among 230,000. P63096; active = well fitted inhibition curve with a large enough effect, not every such curve was filed as active; inactive = no such curve, though single readings can be large or run the other way; note: nearly all actives have a fitted effect of over 30% in size
Target sequence (P63096 whole entry, looked up): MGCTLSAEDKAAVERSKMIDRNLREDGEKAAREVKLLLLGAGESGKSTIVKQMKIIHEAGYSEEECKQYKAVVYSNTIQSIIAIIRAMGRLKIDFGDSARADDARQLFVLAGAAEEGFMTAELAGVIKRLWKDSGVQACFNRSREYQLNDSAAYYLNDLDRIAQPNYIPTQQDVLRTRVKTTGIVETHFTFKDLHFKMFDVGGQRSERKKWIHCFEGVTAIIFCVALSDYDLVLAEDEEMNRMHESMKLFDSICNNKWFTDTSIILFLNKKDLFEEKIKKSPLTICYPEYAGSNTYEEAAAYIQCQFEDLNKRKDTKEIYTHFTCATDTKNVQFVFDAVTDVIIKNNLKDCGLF
TRb SRC2 PPI: disrupts binding of human TR beta to SRC2 | hit rate 0.065% among 280,000 | Potency, µM (top dose mostly 106 µM), without a hit: at the highest dose activity change, negative = inhibition, hits mostly inhibitors | TRbeta-SRC2 peptide binding, fluorescence polarization; receptor liganded with 1 µM T3;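 note: plate controls were bound peptide for no effect and peptide without receptor for full effect; nearly all actives have a fitted effect of over 50% in size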
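Human TRb LBD (0.6 uM) plus Texas Red-labeled SRC2 peptide (20 nM), 1uM T3, 5% DMSO, 5 hr at ambient temperature. Decreased polarization (555/632 nm) flags inhibition; data normalized to free and bound peptide controls.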
Tau FP inhib: blocks human tau fibril formation measured by polarization; P10636; K18 P301L tau heparin fibrillization, Alexa594 FP, 6 h; Potency, µM (titrated, usually from 57.7 µM), without a hit: top-dose activity, negative = inhibition, most hits filed as inhibitors; hit rate 0.39% among 280,000; note: nearly all actives have a fitted effect of over 55% in size
Target sequence (P10636 561-689 P618L limits assumed): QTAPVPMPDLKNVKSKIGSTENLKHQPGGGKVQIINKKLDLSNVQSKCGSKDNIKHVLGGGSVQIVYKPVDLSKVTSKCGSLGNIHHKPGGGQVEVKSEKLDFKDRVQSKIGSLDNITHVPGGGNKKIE
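K18 P301L tau (15 uM unlabeled/0.24 uM Alexa 594-labeled, final) + compound + heparin 20 uM final; 100 mM NaOAc pH 7; 6 hr 37 C; ThT 30 uM final added, 1 hr RT; FP ex 555/em 632 nm.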
Tau fibril ThT: blocks human tau fibril formation measured by thioflavin T | P10636 | recombinant tau K18 P301L, heparin-induced fibrillization, ThT fluorescence | Potency, µM (doses to about 57.4 µM), without a hit: top-dose activity, negative = inhibition, most hits filed as inhibitors | hit rate 2.1% among 270,000 | AID 1460; note: nearly all actives have a fitted effect of over 55% in size
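Aggregation was driven by heparin (20 uM final) acting on recombinant tau […] bearing P301L in 100 mM sodium acetate pH 7; fibrils were detected with Thioflavin T.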
Tau fluor cs: counter-screen for tau fibril formation inhibitors. tau K18 P301L Alexa594 fluorescence, heparin fibrillization. Potency, µM (doses to about 57.7 µM), for inactives: top-dose activity change, negative = decrease. hit rate 0.93% among 280,000; note: nearly all actives have a fitted effect of over 55% in size
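Human tau K18 P301L (15 uM unlabeled, 0.24 uM Alexa 594-labeled) in 100 mM sodium acetate pH 7 with 20 uM heparin, 6 hr at 37 C. ThT 30 uM added, 1 hr ambient; Alexa 594 FP and total fluorescence read at 555/632 nm.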
TR SRC2 fluor cs: counter-screen for TRb-SRC2 inhibitors: fluorescence interference | TRb/SRC2 Texas Red total fluorescence interference | Potency, µM (doses to about 106 µM), for the others: at the highest dose fluorescence change, negative = quenching | hit rate 0.29% among 280,000 | AID 1479; active = well fitted curve in either direction with a large enough effect; inconclusive = small, poorly fitted or top-dose-only effect
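Flags fluorescent or light-absorbing compounds by total fluorescence, S + 2P, at 555 nm excitation and 632 nm emission. Mixture: 20 nM Texas Red SRC2 peptide, 0.6 uM human TRb LBD, 1 uM T3, 5% DMSO; compound exposure 5 h at ambient temperature.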
* marks the source's active call; other numbers are inactive results; ? = inconclusive; . = not tested or not shown; [ ] = another dose, or the depositor's remark. A selection: hits, their analogues and other compounds. The true share with any hit is near 3.1%. Unless noted, calls come from the whole dose curve; as a rule, active = well fitted curve in the direction sought with a large enough effect; inconclusive = small, poorly fitted or top-dose-only effect, or another doubt; inactive = no such curve, though single readings can be large; an effect the other way counts as inactive or inconclusive. Unless noted, % is set by controls: 0 for no effect and ±100 for the full control effect; potency is the fitted concentration of half-maximal effect.

SMILES	GoLoco inh red	TRb SRC2 PPI	Tau FP inhib	Tau fibril ThT	Tau fluor cs	TR SRC2 fluor cs
Cc1nnc(C)n1/N=C/c1cccc(Oc2ccccc2)c1	0.0%	-0.4%	?	0.9%	4.7%	0.0%
COc1cc(/C=C/c2ccc(O)cc2)cc(OC)c1	3.1%	-4.4%	2.4%	?	15.8µM*[quencher]	-4.8%
CC(=O)[C@@H]1[C@@H](C(=O)c2ccc(F)cc2)[C@]2(C(=O)Nc3ccccc32)[C@H]2C=Cc3cc(F)ccc3N12	-1.9%	0.5%	-17.7%	?	-16.0%	-9.5%
COc1ccc(C(=O)/C=C/Nc2ccc([N+](=O)[O-])cc2)cc1	-1.5%	2.2%	-2.2%	?	-10.9%	-7.3%
Cc1c(Br)c(O)c(Br)c2sc(=O)oc12	-23.3%	-2.8%	?	11.2µM*	?	-15.8%
COc1cccc(NC(=O)CC2SC(=Nc3ccccc3)NC2=O)c1 (centres undefined)	5.5%	-0.4%	-8.5%	-17.3%	-16.3%	-1.1%
O=C1c2ccccc2C(=O)N1CCSc1ncn[nH]1	-11.6%	-6.9%	1.7%	4.7%	-2.6%	-0.2%
CCCn1nc2cc(C(=O)NCc3ccc(OC(F)(F)F)cc3)ccc2c1OCC	-0.5%	-3.2%	-4.0%	-9.8%	-16.9%	-0.9%
O=C(O)c1cc(N/N=C2/CC(c3ccccc3)Oc3ccccc32)ccc1Cl (centres undefined)	-17.4%	6.7%	-1.3%	?	-23.8%	-2.3%
C[C@H](NC(=O)c1[nH]cnc1C(=O)Nc1ccc(CNC(=O)OC(C)(C)C)cc1)C(=O)OCc1ccccc1	7.3%	0.4%	?	12.4%	?	-1.2%
COc1ccc(OC)c(N=c2oc3cc(O)ccc3cc2C(N)=O)c1	17.8µM*	11.7%	?	31.6µM*	?	-22.7%
Cc1ccc(S(=O)(=O)Nc2ccc(NC(=O)Nc3ccc(F)cc3F)cc2)cc1	9.1%	2.0%	?	-5.2%	11.2µM*[quencher]	-0.3%
CSc1nnc(-c2ccccc2)c(-c2ccccc2)n1	-9.2%	5.4%	-10.7%	-1.8%	-7.7%	-1.3%
N#Cc1ccc2c(c1)NC(=O)C1CCCN21 (centres undefined)	34.2%	-1.8%	?	20µM*	-17.1%	-1.5%
CC1(C)CC(=O)C2=C(C1)c1c(ccc3ccccc13)NC2c1cc([N+](=O)[O-])cc([N+](=O)[O-])c1O (centres undefined)	-1.0%	-8.8%	?	11.2µM*	?	1.4%
CCCCN1C(=O)/C(=C(/C#N)C(=O)N2CCCC2)c2ccccc21	-5.1%	5.3%	-12.0%	?	-6.8%	3.8%
O=C(/C=C/Nc1ccccc1Oc1ccccc1)c1ccco1	21.4%	-5.5%	-10.5%	?	?	-5.4%
O=C(Nc1ccc(Br)cc1)N1CCC(CN2CCCC2)CC1	.	?	-3.6%	1.5%	5.0%	44.7µM*[quencher]
Cc1ccc(NC(=O)N2CCC(c3ccccc3)C2)cc1C (centres undefined)	-2.9%	-0.5%	.	.	.	-0.3%
CC(=O)N1CCc2c(sc3c2c(=O)n(Cc2ccccc2)c(=O)n3CC(=O)Nc2ccc(C)c(F)c2)C1	.	2.3%	28.2µM*	?	?	-12.5%
CCc1ccc(/C=C(/C#N)c2nc(-c3ccc(C)cc3)cs2)cc1	.	-1.8%	-7.3%	?	?	2.5%
O=Cc1ccccc1Cl	-4.1%	1.0%	.	.	.	-1.9%
N#C/C(=C\c1ccccc1OCc1ccc(C(=O)O)cc1)C(=O)Nc1ccc(O)cc1	-4.6%	12.3%	9.1%	?	-9.7%	-6.0%
Cc1ccc(NS(=O)(=O)c2cc(C(=O)N3CCOCC3)ccc2C)cc1C	4.9%	-7.1%	-5.8%	-3.5%	-5.5%	-1.8%
O=C(/C=C\c1ccco1)Nc1ccc(N2CCN(C(=O)c3ccccc3)CC2)cc1	-19.3%	5.0%	1.9%	11.2µM*	?	-4.0%

From PubChem BioAssay
